Values without a mark were called inactive.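 Rule for the calls: active = curve showing a falling signal whose half-maximal concentration is at most twice the top valid dose; inconclusive = flat curve with a moderate drop, or an unreliable fit; inactive = the rest.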
Assay: endogenous miR-21 quantity in Huh7 cells – cell-based, RT-qPCR, dry powder, selectivity assay for miR-122 inhibitor project, dose response (AID 687038)
Details: Huh7 miR-21 levels, qRT-PCR, 48 h; series mostly up to 35 µM; relative miR-21 level (fold): at the top concentration
In the case of `C[C@H](CO)N1C[C@H](C)[C@H](CN(C)C(=O)C2CCOCC2)Oc2cc(C#Cc3ccncc3)ccc2S1(=O)=O`, the “relative miR-21 level (fold)” value is reported as 0.799 fold. With `CCn1cc(C(=O)O)c(=O)c2cc(F)c(N3CCNCC3)nc21` the “relative miR-21 level (fold)” value was 1.59 fold. For `COCC(=O)N(C)C[C@@H]1Oc2ncc(-c3ccc(C#N)cc3)cc2C(=O)N([C@@H](C)CO)C[C@@H]1C`, the “relative miR-21 level (fold)” value was 1.45 fold. With `C[C@@H]1CN([C@H](C)CO)S(=O)(=O)c2ccc(C#Cc3ccncc3)cc2O[C@@H]1CN(C)C(=O)C1CCOCC1` the “relative miR-21 level (fold)” value was 0.867 fold. In the case of `C[C@H]1CN([C@@H](C)CO)C(=O)c2cc(C#Cc3ccccc3F)cnc2O[C@@H]1CN(C)C(=O)C1CCCCC1`, the “relative miR-21 level (fold)” value is reported as 0.5 fold. With `O=C(NCc1ccccc1Cl)c1ccc(CNc2c(NC3CCCCC3)c(=O)c2=O)cc1` the “relative miR-21 level (fold)” value was 0.249 fold. For `COc1ccc(S(=O)(=O)N(C)C[C@@H]2Oc3ncc(/C=C/c4ccccc4)cc3C(=O)N([C@@H](C)CO)C[C@@H]2C)cc1`, the “relative miR-21 level (fold)” value was 1.54 fold. With `CN1C(=O)c2cc(NC(=O)c3cccc(F)c3)ccc2OC[C@@H]2O[C@@H](CC(=O)O)CC[C@@H]21` the “relative miR-21 level (fold)” value was 0.771 fold. In the case of `C[C@H]1CN([C@@H](C)CO)S(=O)(=O)c2ccc(C#Cc3ccncc3)cc2O[C@H]1CN(C)C(=O)C1CCOCC1`, the “relative miR-21 level (fold)” value is reported as 0.804 fold. In the case of `C[C@H]1CN([C@@H](C)CO)C(=O)c2cc(-c3ccc(C#N)cc3)cnc2O[C@H]1CN(C)C(=O)Nc1ccc(C(F)(F)F)cc1`, the “relative miR-21 level (fold)” value is reported as 0.659 fold. In the case of `C[C@@H]1CN([C@H](C)CO)S(=O)(=O)c2ccc(/C=C/c3ccccc3)cc2O[C@@H]1CN(C)C(=O)c1cccnc1`, the “relative miR-21 level (fold)” value is reported as 0.881 fold. With `C[C@@H]1CN([C@H](C)CO)S(=O)(=O)c2ccc(C#Cc3ccncc3)cc2O[C@H]1CN(C)C(=O)C1CCOCC1` the “relative miR-21 level (fold)” value was 0.753 fold. With `Cc1cccc(NC(=O)Nc2ccc3c(c2)C(=O)N(C)[C@@H]2CC[C@@H](CC(=O)NCc4ccccc4Cl)O[C@H]2CO3)c1` the “relative miR-21 level (fold)” value was 1.3 fold. With `O=C(c1ccc(CN2CCOCC2)cc1)N1CCc2ccccc21` the “relative miR-21 level (fold)” value was 1.02 fold. With `OCc1ccc(-c2nn(Cc3ccccc3)c3ccccc23)o1` the “relative miR-21 level (fold)” value was 1.18 fold. In the case of `CCOC(=O)N1CCC(NC(=O)c2ccc3c(c2)sc2nc(-c4ccccc4)cn23)CC1`, the “relative miR-21 level (fold)” value is reported as 1 fold. In the case of `C[C@@H]1CN([C@@H](C)CO)S(=O)(=O)c2ccc(C#Cc3ccncc3)cc2O[C@@H]1CN(C)C(=O)C1CCOCC1`, the “relative miR-21 level (fold)” value is reported as 0.684 fold. With `C[C@@H]1CN([C@@H](C)CO)S(=O)(=O)c2ccc(C#Cc3ccncc3)cc2O[C@H]1CN(C)C(=O)C1CCOCC1` the “relative miR-21 level (fold)” value was 0.725 fold. In the case of `CCCC#Cc1ccc2c(c1)O[C@H](CN(C)C(=O)c1ccncc1)[C@H](C)CN([C@@H](C)CO)S2(=O)=O`, the “relative miR-21 level (fold)” value is reported as 0.809 fold. With `C[C@H]1CN([C@@H](C)CO)C(=O)c2cc(-c3ccc(C#N)cc3)cnc2O[C@H]1CN(C)C(=O)c1ccccc1` the “relative miR-21 level (fold)” value was 1.1 fold. With `C[C@H]1CN([C@@H](C)CO)C(=O)c2cc(-c3ccc(C#N)cc3)cnc2O[C@H]1CN(C)Cc1cncnc1` the “relative miR-21 level (fold)” value was 0.821 fold. For `CN1C(=O)c2cc(NC(=O)c3cccc(F)c3)ccc2OC[C@H]2O[C@H](CC(=O)O)CC[C@@H]21`, the “relative miR-21 level (fold)” value was 0.751 fold. For `COCC(=O)N(C)C[C@H]1Oc2cc(-c3ccc(C#N)cc3)ccc2S(=O)(=O)N([C@H](C)CO)C[C@H]1C`, the “relative miR-21 level (fold)” value was 0.916 fold. With `CCOC(=O)N1CCC(NC(=O)c2ccc3nc(N4CCC(C)CC4)sc3c2)CC1` the “relative miR-21 level (fold)” value was 0.949 fold. With `Cc1cccc(NC(=O)Nc2ccc3c(c2)C(=O)N(C)[C@@H]2CC[C@H](CC(=O)NCc4ccccc4Cl)O[C@H]2CO3)c1` the “relative miR-21 level (fold)” value was 2.03 fold. In the case of `CO[C@@H]1CN(C)C(=O)c2cc(NC(=O)c3cccc(Oc4ccccc4)c3)ccc2OC[C@H](C)NC[C@@H]1C`, the “relative miR-21 level (fold)” value is reported as 1.07 fold. With `COc1cccc(-c2ccc3c(c2)O[C@H](CN(C)C(=O)C2CCOCC2)[C@H](C)CN([C@@H](C)CO)S3(=O)=O)c1` the “relative miR-21 level (fold)” value was 1.15 fold. With `COCC(=O)N(C)C[C@H]1Oc2cc(-c3ccccc3F)ccc2S(=O)(=O)N([C@@H](C)CO)C[C@H]1C` the “relative miR-21 level (fold)” value was 0.547 fold. For `Nc1ccc(Oc2ccc(Cl)cc2)cc1`, the “relative miR-21 level (fold)” value was 0.488 fold. In the case of `COCC(=O)N(C)C[C@H]1Oc2cc(-c3ccccc3F)ccc2S(=O)(=O)N([C@H](C)CO)C[C@H]1C`, the “relative miR-21 level (fold)” value is reported as 1.56 fold. In the case of `CCCC#Cc1ccc2c(c1)O[C@H](CN(C)C(=O)COC)[C@H](C)CN([C@@H](C)CO)S2(=O)=O`, the “relative miR-21 level (fold)” value is reported as 0.974 fold. For `CN(C)CCCOc1nn(Cc2ccccc2)c2ccccc12`, the “relative miR-21 level (fold)” value was 2.12 fold.

From PubChem BioAssay AID687038 (Broad Institute, 2013)
